This is part of a sample that, as a whole, favours compounds with a hit. Of some 83,000 tested, about 20% had one in any assay.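 48-hour exposure, single concentration, 96-well plates; percent growth endpoint where 0 means no net growth. Active: below 10.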 Activity calls are given as the source filed them.

This experiment relates to U251 CNS. In words: NCI-60 one-dose screen, 48 h (100 = growth as untreated, 0 = no growth, -100 = all killed). The conditions noted are these: 10 µM unless noted. The procedure: Growth inhibition of the U251 human tumor cell line is measured as a screen for anti-cancer activity. Cells are grown in 96 well plates and exposed to the test compound for 48 hours. Compounds are tested at a single concentration, which is 10^-5 M for most compounds. The reported endpoint is percent growth (GI% or GIPRCNT), where numbers from 0 - 100% represent growth inhibition, and numbers from -100% - 0 represent cell death. For example, a value of 40 represents 60% growth inhibition. A value of 0 means no net growth occurred over the course of the experiment. A value of -40 indicates 40% of cells at the beginning of the experiment died by the end of the experiment. A value of -100 means all cells are dead at the end of the experiment.
NCI-60 Human Tumor Cell Lines Screen was performed using the standard one-dose NCI protocol, which is described in more detail at https://dtp.cancer.gov/discovery_development/nci-60/default.htm.
Compounds with GIPRCNT values below 10 were considered active. Activity score was based on GIPRCNT using the following formula: […]
Score is 0 for GIPRCNT values of 100 or above, 50 for GIPRCNT values of 0, and 100 for GIPRCNT values of -100.
Regarding `O=[N+]([O-])c1cnc(N2CCN(CC3CC3)CC2)nc1N1CCN(CC2CC2)CC1`, the growth was 98.4% (inactive). Take `CC(=O)c1cc(C(=O)c2ccc3c(c2)Sc2ccccc2N3)n2ccccc12`: the growth is 9.6% (active). The figure for `CCn1c(O)c(/C=N/NC(=O)C(C)c2ccc(CC(C)C)cc2)sc1=S` (stereo not given) is 15.6% (inactive); for `CC(=O)O[C@H]1[C@@H]2OC(=O)C(CSc3ccccc3)[C@@H]2C[C@H]2O[C@]2(C)CC/C=C(\C)CCC[C@@H]1C` (stereo not given in full) it is 51.6% (inactive); for `CC(C)(C)c1cc(/C=N\NC(=O)/C=C/C=C/c2ccc3c(c2)OCO3)c(O)c(C(C)(C)C)c1` it is 84% (inactive). On to `Cn1cc(C(=O)c2nc(-c3c[nH]c4ccc(Br)cc34)no2)c2cc(F)ccc21`, for which the growth was 100% (inactive). The figure for `CC(=O)NCC1c2c(n(C)c3c(Cl)c(Cl)ccc23)C(=O)NC1(C)C` (stereo not given) is 94.7% (inactive). Then `N#CN1CC[C@H](C(=O)Nc2cc3cc(C(N)=O)ccc3cn2)C1`, with -2.5% (active); and `Cc1[nH]c(-c2cc(N)ccc2Cl)c2c1C(=O)CCCC2`, with 38.5% (inactive). Then `C(=C\c1nccc2c1[nH]c1ccccc12)/c1ccccc1`, with 15.1% (inactive); and `COc1cc(-c2nc(C(=O)NCC(=O)NO)nn2-c2ccc(Cl)cc2)cc(OC)c1OC`, with 96.1% (inactive). Consider `c1csc(C2=NN3C(C2)c2ccccc2OC3c2ccncc2)c1` (stereo not given), for which the growth was 91.5% (inactive).

With `C=C(C)C(=O)Nc1ccc(NC(C)C)cc1`, the growth was 123% (inactive). The figure for `Cc1nn(-c2cc(=O)[nH]c3ccccc23)c(N)c1C#N` is 99% (inactive); for `COc1cccc2c1C(=O)c1c(O)c3c(c(O)c1C2=O)C[C@](O)(C(=O)CO)C[C@H]3O[C@@H]1C[C@@H](NC(=O)CCCCCN(C)C2(c3ccc(F)cc3)CC3CCC2C3)[C@H](O)[C@@H](C)O1` (stereo not given in full) it is -100% (active). The figure for `CC(=O)O[C@H]1C(=O)[C@@]2(C)[C@H]([C@H](OC(=O)c3ccccc3)[C@]3(O)C[C@H](OC(=O)[C@H](OC(=O)CCC(=O)OC4CCC(S/N=C(N)/N=C(\N)N(C)C)CC4)[C@@H](NC(=O)c4ccccc4)c4ccccc4)C(C)=C1C3(C)C)[C@]1(OC(C)=O)CO[C@@H]1C[C@@H]2O` (stereo not given in full) is 17.1% (inactive); for `CC(=O)OCCC/C(=C/c1cc2ccccc2c2ccccc12)[N+](=O)[O-]` it is -95.4% (active). The figure for `CCOc1cc2c(cc1OCC)C(c1cc(OC)c(O)cc1Cl)NCC2` (stereo not given) is 84.1% (inactive); for `Cc1ccc2c(C(C[N+](=O)[O-])c3ccccc3)c(-c3ccccc3)[nH]c2c1` (stereo not given) it is 25% [9.5 µM] (inactive); for `Cn1cc(C(=O)c2nc(-c3c[nH]c4ccccc34)no2)c2ccccc21` it is 92.4% (inactive). As to `O=c1oc2c(C(F)(F)F)cccc2cc1-c1csc(Nc2ccc(OCCF)cc2)n1`, the growth is 5.11% (active).

Take `N#Cc1c(N)n(CCNC(=O)c2ccccc2)c2nc3ccccc3nc12`: the growth is 115% (inactive). Then `COc1cccc2c1C(=O)c1c(O)c3c(c(O)c1C2=O)C[C@](O)(C(=O)CO)C[C@H]3O[C@@H]1C[C@@H](NC(=O)CCCN(C)C2(c3ccc(F)cc3)CC3CCC2C3)[C@H](O)[C@@H](C)O1` (stereo not given in full), with -98% (active); and `Cc1cc(N2CCCC2)nc(NC2CCCC(Nc3ccnc4cc(Cl)ccc34)C2)n1` (stereo not given), with -96.1% (active). The figure for `COc1ccccc1Nc1nc(-c2cc3cccc(C(F)(F)F)c3oc2=O)cs1` is 9.97% (active); for `COc1nc2c(c(=O)n1C)CN(Cc1ccccc1)C=N2` it is 115% (inactive).

Regarding `Nc1ccc(-c2cc3c(NCc4ccccc4)ncnc3s2)cc1`, the growth is 82.4% (inactive). Turning to `COc1ccc(CN2c3ccccc3Sc3ccccc32)cc1O`, the growth was 18.5% (inactive). The figure for `Clc1ccc2c(NCCNc3nc(N4CCOCC4)nc4ccccc34)ccnc2c1` is -93.1% (active); for `COc1ccc(Nc2cc(C)nc(N3CCN(c4ccnc5cc(Cl)ccc45)CC3)n2)cc1` it is 37.6% (inactive); for `O=C(O)c1c(=O)cccc2ssc12` it is -91.9% (active). Then `Cn1c(=O)[nH]c(=O)c2nc(CCC(=O)NCCC(=O)O)c(=O)[nH]c21`, with 98.2% (inactive); and `O=C(C(=O)c1ccc2c(c1)OCO2)c1ccc2c(c1)OCO2`, with 103% (inactive). The figure for `O=[N+]([O-])c1ccc(Nc2nc(NCCN3CCOCC3)ncc2[N+](=O)[O-])cc1` is 88.6% (inactive). `Clc1ccc2nc3nc4ccc[nH]c4cc3c2c1`: the growth is 82.8% (inactive). The figure for `CCOc1nc(-c2ccccc2)cc2c(O)c(C(=O)O)[nH]c(=O)c12` is 104% (inactive). The figure for `O=C1OC(c2ccccc2)C(O)=C1c1ccccc1` (stereo not given) is 100% (inactive).

Turning to `COc1cc2c(cc1-c1c(C)noc1C)ncc1nc(C3CCOCC3)n([C@@H](C)COC(F)F)c12`, the growth is 53.3% (inactive).

With `NC(=O)c1cc(Cl)ccc1NC(=O)/C=C/c1ccccc1`, the growth was 29.8% (inactive). The figure for `C=C(C)C1CC(O)C2(C)CCCC3C2C1CC(C)C3(C)CC/C(C)=C/C(O)C1CCC(=O)c2c(OC)cc(OC)cc21` (stereo not given) is 35.9% (inactive).

These data come from PubChem BioAssay (NCI).
